Source: publication PMC4336329 (PLoS ONE, 2015)
About 14,000 (4.5%) of roughly 310,000 compounds showed an effect of 50% or more. Effects have a minus sign here. The full list was thinned out, with strong results kept by preference.
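Further: peak tail current of the secondary pulse compared with the same well before compound.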

These molecules were tested against human ether-à-go-go-related gene (hERG) potassium channel (human, UniProt Q12809) (assay: primary screen, population patch clamp on CHO cells stably expressing hERG; higher = less effect of the substance).
Sequence of human ether-à-go-go-related gene (hERG) potassium channel (Q12809 whole entry, looked up): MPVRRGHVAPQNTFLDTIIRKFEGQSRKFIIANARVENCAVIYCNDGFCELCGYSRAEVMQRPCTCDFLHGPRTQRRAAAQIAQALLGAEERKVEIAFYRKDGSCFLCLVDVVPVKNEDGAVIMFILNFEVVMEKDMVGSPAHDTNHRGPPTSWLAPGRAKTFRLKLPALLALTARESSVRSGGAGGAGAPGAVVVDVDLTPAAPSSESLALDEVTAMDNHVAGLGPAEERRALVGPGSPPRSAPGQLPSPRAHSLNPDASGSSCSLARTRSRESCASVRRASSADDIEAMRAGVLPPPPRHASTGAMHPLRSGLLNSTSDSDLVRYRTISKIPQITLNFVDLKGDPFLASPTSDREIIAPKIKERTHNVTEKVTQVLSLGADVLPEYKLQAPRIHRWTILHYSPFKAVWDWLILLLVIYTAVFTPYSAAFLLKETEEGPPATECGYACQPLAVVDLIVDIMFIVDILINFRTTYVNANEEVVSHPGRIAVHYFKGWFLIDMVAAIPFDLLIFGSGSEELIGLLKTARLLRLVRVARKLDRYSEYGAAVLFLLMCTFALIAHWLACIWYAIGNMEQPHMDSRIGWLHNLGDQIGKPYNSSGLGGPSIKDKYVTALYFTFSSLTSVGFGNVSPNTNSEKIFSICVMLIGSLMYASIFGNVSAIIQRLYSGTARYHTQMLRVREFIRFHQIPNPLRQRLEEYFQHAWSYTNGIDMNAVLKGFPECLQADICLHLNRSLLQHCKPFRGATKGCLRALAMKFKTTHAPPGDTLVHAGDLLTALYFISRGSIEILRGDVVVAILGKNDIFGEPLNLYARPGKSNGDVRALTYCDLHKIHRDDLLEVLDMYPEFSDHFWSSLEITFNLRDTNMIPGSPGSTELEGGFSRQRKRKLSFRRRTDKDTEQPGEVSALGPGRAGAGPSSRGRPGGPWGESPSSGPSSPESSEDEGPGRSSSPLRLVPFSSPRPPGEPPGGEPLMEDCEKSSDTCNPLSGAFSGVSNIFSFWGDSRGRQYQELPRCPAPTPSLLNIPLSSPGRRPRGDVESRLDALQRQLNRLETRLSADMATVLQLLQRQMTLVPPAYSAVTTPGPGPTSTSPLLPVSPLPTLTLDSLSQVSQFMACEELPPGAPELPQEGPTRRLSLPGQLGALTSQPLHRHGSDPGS
`CC1CCC(NC(=O)CCS(=O)(=O)c2ccc3c(c2)CC(C)N3C(=O)C2CC2)CC1` (centres unmarked) was tested, and the “hERG current change (%, negative = inhibition) at 10uM” value was 7.85%.
In the case of `CCCCCC(=O)N1CC2(CC(c3cccc(NC(=O)CC)c3)=NO2)C[C@H]1C(N)=O` (some centres unmarked), the “hERG current change (%, negative = inhibition) at 10uM” value was -11.6%.
`CCOCCn1c(CN2CCN(C)CC2)nc2c1c(=O)n(C)c(=O)n2C` was tested, and the “hERG current change (%, negative = inhibition) at 10uM” value was 3.97%.
For `CCN1CCN(S(=O)(=O)c2ccc3c(c2)NC(=O)CS3)CC1`, the “hERG current change (%, negative = inhibition) at 10uM” value was 19.9%.
In the case of `O=C(Nc1cc(C(F)(F)F)ccc1N1CCOCC1)c1ccccc1`, the “hERG current change (%, negative = inhibition) at 10uM” value was 12.6%.
With `CCOC(=O)c1ccc(N2CN(CC)CNC2=S)cc1` the “hERG current change (%, negative = inhibition) at 10uM” value was 7.25%.
For `O=C(CCc1nnc2ccc(NCc3ccccc3)nn12)N1CCC2(CC1)OCCO2`, the “hERG current change (%, negative = inhibition) at 10uM” value was 14.4%.
With `Cc1ccc2c(c1)c1c(n2CC(O)CNC2CCCCC2)CCCC1.Cl` (centres unmarked) the “hERG current change (%, negative = inhibition) at 10uM” value was -37.4%.
In the case of `O=C(NC1CC2CCCC(C1)N2CC(=O)N1CCCc2ccccc21)C1CCCCC1` (centres unmarked), the “hERG current change (%, negative = inhibition) at 10uM” value was -70.6%.
`O=C(NCc1ccncc1)c1ccc(Cl)c(S(=O)(=O)N2CCCCC2)c1` was tested, and the “hERG current change (%, negative = inhibition) at 10uM” value was -22.4%.
In the case of `O=C(CSc1n[nH]c(=O)[nH]c1=O)N/N=C/c1ccccc1`, the “hERG current change (%, negative = inhibition) at 10uM” value was 8.14%.
In the case of `CC(C)C(NC(=O)C1CCCCC1)C(=O)NCc1ccccn1` (centres unmarked), the “hERG current change (%, negative = inhibition) at 10uM” value was 9.17%.
For `CC(CCc1ccccc1)NC(=O)CNC(=O)N1CC(=O)Nc2ccccc21` (centres unmarked), the “hERG current change (%, negative = inhibition) at 10uM” value was -2.77%.
`CCCCNC(=O)Cn1nc(-c2ccc(C)cc2)ccc1=O` was tested, and the “hERG current change (%, negative = inhibition) at 10uM” value was -1.13%.
`CC/C(=N/NC(=O)CCC(=O)Nc1ccccc1OC)c1ccccc1` was tested, and the “hERG current change (%, negative = inhibition) at 10uM” value was -1.67%.
With `Cc1cc2n(c(=O)c1C#N)CCCN2c1cccc(Cl)c1` the “hERG current change (%, negative = inhibition) at 10uM” value was -65%.
In the case of `COc1ccc(-n2c(SC3CCOC3=O)nc3ccccc3c2=O)cc1OC` (centres unmarked), the “hERG current change (%, negative = inhibition) at 10uM” value was -4.64%.
In the case of `Cc1ccc(/C=C(\NC(=O)c2ccc(C)cc2)C(=O)NCCCn2ccnc2)cc1`, the “hERG current change (%, negative = inhibition) at 10uM” value was -84.9%.
With `CC(C)(C)c1cc(NC(=O)CSc2nnc(NCc3ccccc3)s2)n(-c2ccccc2)n1` the “hERG current change (%, negative = inhibition) at 10uM” value was -50.1%.
`CCOC(=O)C(Cc1ccc(Cl)cc1Cl)c1ccno1` (centres unmarked) was tested, and the “hERG current change (%, negative = inhibition) at 10uM” value was 14.3%.
`CCC(=O)c1ccc(OCC(O)Cn2nc(C)c(Br)c2C)cc1` (centres unmarked) was tested, and the “hERG current change (%, negative = inhibition) at 10uM” value was -97.8%.
In the case of `O=C(CN1CCN(S(=O)(=O)c2ccc(Br)cc2)CC1)N/N=C/c1ccc(Cl)c([N+](=O)[O-])c1`, the “hERG current change (%, negative = inhibition) at 10uM” value was -17.9%.
`O=[N+]([O-])c1cccc(C(=NCc2ccccc2)NO)c1` was tested, and the “hERG current change (%, negative = inhibition) at 10uM” value was 15.9%.
`COc1ccc(/C=N/NC(=O)CCCC(=O)NC2CCCCC2)cc1` was tested, and the “hERG current change (%, negative = inhibition) at 10uM” value was 5.06%.
For `CSc1ncc(CN2CCN(CCC(C)C)C(CCO)C2)cn1` (centres unmarked), the “hERG current change (%, negative = inhibition) at 10uM” value was -1.45%.
`CCOCCn1c(CN2CCN(c3cccc(Cl)c3)CC2)nc2c1c(=O)n(C)c(=O)n2C` was tested, and the “hERG current change (%, negative = inhibition) at 10uM” value was -55%.
With `CC(C)(C)NC(=O)/C(=C\c1ccccc1F)NC(=O)c1ccc([N+](=O)[O-])cc1` the “hERG current change (%, negative = inhibition) at 10uM” value was -35.3%.
With `CNC(=O)c1nnc(Cc2ccc(F)cc2)o1` the “hERG current change (%, negative = inhibition) at 10uM” value was 9.51%.
With `COc1ccc(-c2ccnc3c(C#N)cnn23)cc1` the “hERG current change (%, negative = inhibition) at 10uM” value was 6.06%.
`O=C(N/C(=C/c1cccnc1)C(=O)N1CCOCC1)c1ccco1` was tested, and the “hERG current change (%, negative = inhibition) at 10uM” value was 6.59%.
`Cc1cc(Cl)ccc1OCC(=O)NCc1ccncc1` was tested, and the “hERG current change (%, negative = inhibition) at 10uM” value was -8.3%.
With `Cc1ccc(C(=O)N2CCN(c3ccccc3)CC2)cc1NC(=O)c1ccco1` the “hERG current change (%, negative = inhibition) at 10uM” value was -45.7%.
In the case of `Cl.OC(CNC1CCCC1)COCCOc1ccc(Br)cc1` (centres unmarked), the “hERG current change (%, negative = inhibition) at 10uM” value was -27.4%.
`N#CC1=C(N)OC2=C(C(=O)CCC2)C12CCN(C(=O)OCc1ccccc1)CC2` was tested, and the “hERG current change (%, negative = inhibition) at 10uM” value was -55.9%.
`CCC(=O)Nc1ccc2c(c1)nc(CN1CCN(C(C)=O)CC1)n2C` was tested, and the “hERG current change (%, negative = inhibition) at 10uM” value was -0.94%.
With `Brc1ccc2c(c1)OCCOCCOCCOCCOCCOCCO2` the “hERG current change (%, negative = inhibition) at 10uM” value was -70.8%.
In the case of `COc1ccc(CCNC(=O)Cc2nn(C)c(=O)c3ccccc23)cc1OC`, the “hERG current change (%, negative = inhibition) at 10uM” value was 0.902%.
`N/C(=N\OC(=O)C12CC3CC(CC(C3)C1)C2)c1ccccc1` was tested, and the “hERG current change (%, negative = inhibition) at 10uM” value was -11.1%.
With `CSc1ccccc1NC(=O)CN(C)C(C)C(=O)Nc1ccc(C#N)cc1` (centres unmarked) the “hERG current change (%, negative = inhibition) at 10uM” value was -63.1%.
With `FC(F)(F)c1ccccc1Nc1nccs1` the “hERG current change (%, negative = inhibition) at 10uM” value was -16.1%.
In the case of `O=C(C1CCOCC1)N1CCC(CO)(CCc2ccccc2)CC1`, the “hERG current change (%, negative = inhibition) at 10uM” value was 5.29%.
